# Screening results (PubChem BioAssay)
# An excerpt weighted towards active compounds, which were near 1.6% of everything screened.
# KCNQ2 enhance: potentiators of rat KCNQ2 potassium channel; Potassium voltage-gated channel subfamily KQT member 2 (Rattus norvegicus), O88943; CHO-K1 KCNQ2, FluxOR thallium flux fluorescence; hits give high values; B-score at 10 µM; 310,000 tested, 0.54% active;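 active means fluorescence ratio B-score at least 3 SD of library B-scores, with initial fluorescence B-score within 3 of them, cut at about 5.3 in these data; same plate scores as AID 2156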;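 further: B-score of peak minus minimum over baseline fluorescence ratio after K+ and Tl+ stimulus; positive B-score means potentiation of KCNQ2 with more thallium influx and brighter signal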
# Target sequence (O88943 whole entry, looked up): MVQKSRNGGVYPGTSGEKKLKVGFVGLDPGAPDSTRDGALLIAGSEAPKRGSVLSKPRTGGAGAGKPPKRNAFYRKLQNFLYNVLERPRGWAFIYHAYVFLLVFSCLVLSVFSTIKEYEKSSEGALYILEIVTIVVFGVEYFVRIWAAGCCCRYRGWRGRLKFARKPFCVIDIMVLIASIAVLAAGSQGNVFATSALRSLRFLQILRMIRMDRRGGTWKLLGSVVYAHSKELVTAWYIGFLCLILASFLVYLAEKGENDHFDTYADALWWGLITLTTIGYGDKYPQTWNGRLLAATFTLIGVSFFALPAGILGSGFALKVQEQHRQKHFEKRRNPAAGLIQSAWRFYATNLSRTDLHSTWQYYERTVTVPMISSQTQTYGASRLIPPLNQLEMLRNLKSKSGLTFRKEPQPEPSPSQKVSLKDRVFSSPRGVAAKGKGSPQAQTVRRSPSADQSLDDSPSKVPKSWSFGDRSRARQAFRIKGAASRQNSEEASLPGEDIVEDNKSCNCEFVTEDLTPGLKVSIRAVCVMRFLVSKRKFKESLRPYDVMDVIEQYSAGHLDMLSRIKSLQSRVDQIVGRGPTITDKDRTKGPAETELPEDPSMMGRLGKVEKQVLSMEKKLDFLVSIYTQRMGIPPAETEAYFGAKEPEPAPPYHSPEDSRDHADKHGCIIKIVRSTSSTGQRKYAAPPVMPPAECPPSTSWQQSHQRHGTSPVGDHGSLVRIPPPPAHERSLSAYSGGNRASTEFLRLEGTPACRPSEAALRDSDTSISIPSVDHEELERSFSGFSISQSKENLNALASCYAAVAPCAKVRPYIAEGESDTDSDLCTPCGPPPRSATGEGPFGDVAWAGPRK
# KCNQ2 block: rat KCNQ2 potassium channel inhibitors, primary screen, cell-based, CHO-K1, FluxOR thallium flux, B-score. B-score at 10 µM. AID 2156, 2009. 310,000 tested, 1.1% active. Potassium voltage-gated channel subfamily KQT member 2 (Rattus norvegicus), O88943. 20 min; hits give low values;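 active means fluorescence ratio B-score at most minus 3 library SDs, with starting brightness B-score within 2 library SDs, cut at about -5.5 in these data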
# Kir21 conf inh: mouse Kir2.1 channel blockers, retest, confirmation, cell-based, FluxOR thallium flux, duplicate; AID 2032, 2009; shares compounds with KCNQ2 enhance; Kir2.1-expressing cells, FluxOR thallium flux fluorescence; hits give low values; Tl flux remaining, % of negative control (hits give low values), % at 10 µM; 2,300 tested, 41% active;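 active means Primary-screen hit whose thallium flux fell at least 3 control SD below untreated wells in both duplicates, with normal baseline fluorescence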;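 further: 0% = blank wells without stimulus and 100% = stimulated no-compound controls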
# HEK293 ctr: alters thallium flux in parental HEK293 cells, Kir2.1 counter-screen; shares compounds with KCNQ2 enhance; 2,300 tested, 19% active; FluxOR thallium flux fluorescence; 0% = unstimulated blank wells; AID 2105; FluxOR signal as % of negative control (100 = no effect), % at 10 µM;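 active means dye signal at least 3 control SD above or below untreated wells in both duplicates, raw fluorescence within 3, either direction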;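 further: percent is based on the flux ratio of peak minus minimum fluorescence over baseline F0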
# CHO-K1 Tl ctr: nonspecific thallium flux increase in parental CHO-K1, confirmation, counter-screen for KCNQ2 potentiator project, cell-based, FluxOR thallium flux, duplicate. activity increase over 3SD of controls, % at 10 µM. AID 2282, 2010. parental CHO-K1 cells, FluxOR thallium flux fluorescence; zero = vehicle mean+3SD, 100% = vehicle-minus-blank window. shares compounds with KCNQ2 enhance. 1,200 tested, 43% active;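 active means signal rise of at least 3 SD above the untreated control mean, in both duplicate wells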;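 further: counter screen of KCNQ2 potentiator hits so any rise reflects channel-independent effects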
# KCNQ1 sel pot: human KCNQ1 channel potentiation off-target, confirmation, selectivity assay for KCNQ2 potentiator project, cell-based, CHO, FluxOR thallium flux; shares compounds with KCNQ2 enhance; CHO KCNQ1 stable, FluxOR thallium flux fluorescence; beyond 3SD, as % of vehicle-control signal; activation over 3SD threshold, % at 10 µM; 1,200 tested, 28% active; AID 2283, 2010;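 active means fluorescence ratio rise of at least 3 SD of vehicle wells above their mean, in both replicate wells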;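 further: 0% = vehicle mean plus 3 SD and 100% = vehicle minus unstimulated blank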
# KCNQ2 pot conf: rat KCNQ2 channel potentiators, confirmation, cell-based, CHO, FluxOR thallium flux, duplicate; shares compounds with KCNQ2 enhance; CHO-KCNQ2 cells, FluxOR thallium flux fluorescence; potentiation, less the hit threshold, % at 10 µM; 1,200 tested, 68% active; AID 2287, 2010;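 active means fluorescence ratio rising 3 SD or more over the vehicle control mean in both replicates, plus primary screen hit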;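 further: peak minus minimum thallium fluorescence divided by baseline after K/Tl stimulus; 0% = vehicle mean plus 3 SD and 100% = vehicle minus unstimulated blank difference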
# Kir2-1 sel: mouse Kir2.1 channel activation off-target, confirmation, selectivity assay for KCNQ2 potentiator project, cell-based, HEK293, FluxOR thallium flux. HEK293 Kir2.1, FluxOR thallium flux fluorescence. activity over 3SD threshold, % at 10 µM. AID 2345, 2010. shares compounds with KCNQ2 enhance. 1,200 tested, 2% active;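 active means fluorescence ratio rise of at least 3 SD above the vehicle-control mean, seen in both replicates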;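 further: 0% = vehicle mean plus 3 SD and 100% = vehicle minus no-stimulus blank window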
# KCNQ2 W236L MoA: potentiators of retigabine-insensitive KCNQ2 W236L, mechanism study for KCNQ2 potentiator project, cell-based, rat KCNQ2 W236L, CHO, automated patch clamp. shares compounds with KCNQ2 enhance. automated patch clamp current. current increase over 3SD of negative controls (%), hits give high values, % at 25 µM. 940 tested, 10% active. AID 2558, 2010;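 active means current increase at least 3 SD of the untreated controls above them in both duplicate recordings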
# Numbers without * were called inactive; i = inactive; · = no result shown.
SMILES,KCNQ2 enhance,KCNQ2 block,Kir21 conf inh,HEK293 ctr,others
CC[n+]1c(/C=C/N(C)c2ccccc2)n(-c2ccccc2)c2ccc(-c3nc4ccccc4s3)cc21,-16,-16*,i,i,
CCOC(=O)COc1ccccc1C1Nc2ccccc2C(=O)N1c1cccc(Cl)c1 (stereo unspecified),·,i,·,·,
COc1ccc(C(=O)NC(=S)N2CCC(C)CC2)cc1Br,6.5*,i,i,247%*,CHO-K1 Tl ctr=-14;KCNQ1 sel pot=-15;KCNQ2 pot conf=-2;Kir2-1 sel=-38;KCNQ2 W236L MoA=i
c1ccc(-c2n[nH]c3c2CCC3)cc1,·,i,·,·,
Cc1ccc(F)cc1NCC(=O)Nc1ccc(Cl)cc1F,·,i,·,·,
CC(C)(C)OC(=O)N1Cc2ccccc2C[C@H]1C(=O)NC1CCCC1,·,i,·,·,
CCOC(=O)C1CCCN(C(=O)c2cnn3c(C(F)(F)F)cc(-c4ccccc4)nc23)C1 (stereo unspecified),·,i,·,·,
Cc1ccsc1C(=O)N(C)CC(=O)N(CC(C)C)c1c(N)n(CC(C)C)c(=O)[nH]c1=O,·,i,·,·,
CC(C)(C)c1nn2cnnc2n(/N=C/c2ccccc2)c1=O,0.39,i,·,·,
[2H]C([2H])(CCOS(N)(=O)=O)c1ccccc1,0.39,i,·,·,
Cc1cnc(CNC(=O)c2ccc3oc(Cc4ccc(Cl)cc4)nc3c2)cn1,2.1,i,·,·,
CCOC(=O)CSC1=C(C#N)C(c2ccc(Cl)cc2)CC(=O)N1 (stereo unspecified),0.03,i,47%*,i,
CC(C)(C)c1ccccc1OCCCCCn1ccnc1,-6.1,-6.1*,39%*,i,
CC(SC1=NCCN1S(C)(=O)=O)c1ccccc1 (stereo unspecified),0.95,i,·,·,
Cc1ccc(C)c(Cn2nnc3c(=O)[nH]c(C4CCN(C(=O)c5ccco5)CC4)nc32)c1,0.51,i,·,·,
COc1ccccc1OCCCCOc1ccccc1C(C)=O,0.77,i,·,·,
COc1cc(CNCCN2CCOCC2)ccc1OCc1ccc(Cl)cc1Cl,·,i,·,·,
CC(C)CCn1c(O)c(N=NC(=O)c2ccco2)c2ccccc21,·,i,·,·,
COC(=O)c1cc(=O)n(Cc2ccc(OC)c(OC)c2)c(=Nc2ccc(F)cc2)s1,·,i,·,·,
COc1ncnc2c1sc1nc(-c3ccccc3)c3c(c12)CCCC3,0.04,i,·,·,
O=c1c2c(-c3cccs3)csc2[nH]c(=S)n1-c1ccccc1,1.3,i,·,·,
COc1ccc(N2CC(NC(=O)N3CCc4ccccc43)CC2=O)cc1OC (stereo unspecified),·,i,·,·,
CSc1nnc(C)c(=O)n1COC(=O)c1ccc(S(=O)(=O)N2CCCC2)cc1,0.05,i,·,·,
COc1ccc(CCN2CC(C(=O)NC3CCOCC3)CCC2=O)cc1 (stereo unspecified),1.2,i,·,·,
Cc1occc1C(=O)Nc1cccc2ccccc12,11*,i,i,i,CHO-K1 Tl ctr=11*;KCNQ1 sel pot=-16;KCNQ2 pot conf=56*;Kir2-1 sel=-38;KCNQ2 W236L MoA=i
SMILES,KCNQ2 enhance,KCNQ2 block,Kir21 conf inh,HEK293 ctr,others
CSc1ccccc1NC(=O)CSc1nnc(Cc2ccccc2)o1,0.14,i,·,·,
CC(=O)Nc1ccc(Sc2ccccc2C(=O)O)cn1,·,i,·,·,
O=C(NNC(=S)Nc1ccc(F)cc1)C1CC1c1ccc(Cl)cc1 (stereo unspecified),1.7,i,·,·,
Cc1ccc(C(=O)NCCNC(=O)c2ccc(F)cc2)cn1,·,i,·,·,
CCC(C)C(NS(=O)(=O)c1ccc(C)cc1)C(=O)O (stereo unspecified),0.45,i,·,·,
CCN(C(=O)COC(=O)CCS(=O)(=O)c1ccc(C)cc1)C1CCS(=O)(=O)C1 (stereo unspecified),·,i,·,·,
C=CCn1c(SCC(=O)NCCOC)nc2scc(-c3ccco3)c2c1=O,·,i,·,·,
C=CCn1c(CSCc2ccccc2)nnc1SCC(=O)N1CCN(c2ccccc2)CC1,·,i,·,·,
CC1(C)CC(=O)C(=C2SCCCS2)C(=O)C1,0.77,i,·,·,
COc1cc(CNCCc2c[nH]c3ccccc23)cc(Cl)c1OCC(N)=O,1.9,i,·,·,
CCCOC(=O)CSC1=C(C#N)C(c2ccccc2OCC)C(C#N)C(=O)N1 (stereo unspecified),1.9,i,·,·,
CNC(=O)c1ncnnc1N(C)C(=O)NCc1ccccc1,9.8*,i,i,i,CHO-K1 Tl ctr=0.9*;KCNQ1 sel pot=-21;KCNQ2 pot conf=-13;Kir2-1 sel=-40
Cc1ccc(CS(=O)(=O)c2cn(CC(=O)Nc3ccon3)c3ccccc23)cc1,1.1,i,·,·,
OC(CNCC1(N2CCCCC2)CCCCC1)COc1ccc(Cl)cc1Cl (stereo unspecified),2.5,i,50%*,75%*,
CCC(=O)N(CCC(c1ccccc1)c1ccco1)Cc1cccs1 (stereo unspecified),-14,-14*,62%*,i,
CCOC(=O)C1CCN(C(=O)Cn2c(=O)oc3cc(S(=O)(=O)N4CCCC4)ccc32)CC1,0.13,i,·,·,
NC1=NC[C@H](Cc2ccccc2)N1CCCCC1CCCCC1,·,i,32%*,i,
O=C(CCS(=O)(=O)c1cccc2nonc12)NC1CCCCCC1,11*,i,i,i,CHO-K1 Tl ctr=33*;KCNQ1 sel pot=-13;KCNQ2 pot conf=36*;Kir2-1 sel=-40;KCNQ2 W236L MoA=i
Cc1ccc(S(=O)(=O)N(C)CC(O)Cn2c3ccccc3c3ccccc32)cc1 (stereo unspecified),·,i,·,·,
Cc1cc(C)c(NC(=O)C(C)c2cccc(C(=O)c3ccccc3)c2)c(C)c1 (stereo unspecified),23*,i,i,i,CHO-K1 Tl ctr=54*;KCNQ1 sel pot=-9;KCNQ2 pot conf=54*;Kir2-1 sel=-31;KCNQ2 W236L MoA=i
O=Cc1c(NCc2ccccc2Cl)c2ccccc2[nH]c1=O,·,i,·,·,
